Test results taken from PubChem BioAssay AID2521 (Sanford-Burnham Center for Chemical Genomics, 2010).
About 1,100 (0.33%) of roughly 330,000 compounds were called active. This is one part of a sample in which actives are shown more often than they occur.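 Rule for the calls: active = inhibition above about 40% at 20 µM (limit read from the data); inactive = the rest.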

What follows are compounds tested against Apelin receptor (Homo sapiens) (UniProt P35414) (assay: antagonists of human apelin receptor APJ, primary screen, CHO-K1 cells, beta-arrestin complementation, luminescence (AID 2521;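 note: cells challenged with 10 nM apelin-13 agonist together with compound; plate controls were apelin-13 plus DMSO wells for no effect and DMSO wells lacking apelin-13 for full effect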)). Conditions: at 20 µM, stronger effect = higher value.
Sequence of Apelin receptor (Homo sapiens) (P35414 whole entry, looked up): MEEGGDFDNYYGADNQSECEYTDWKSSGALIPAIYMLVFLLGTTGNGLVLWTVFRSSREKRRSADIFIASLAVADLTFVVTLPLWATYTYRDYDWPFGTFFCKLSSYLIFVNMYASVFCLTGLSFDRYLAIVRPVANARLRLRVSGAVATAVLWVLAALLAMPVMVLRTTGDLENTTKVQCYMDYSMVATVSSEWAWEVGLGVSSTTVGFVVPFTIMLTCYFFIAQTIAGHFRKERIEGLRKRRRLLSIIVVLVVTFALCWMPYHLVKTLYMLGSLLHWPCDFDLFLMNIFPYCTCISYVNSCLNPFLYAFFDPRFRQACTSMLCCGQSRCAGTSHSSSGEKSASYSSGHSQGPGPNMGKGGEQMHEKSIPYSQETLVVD
For CCOC(=O)c1c(N)n(Cc2ccccc2)c2nc3ccccc3nc12, the inhibition was 42.7% (active).
With C=CC12CN(C)[C@@H]3C4CO[C@H](C[C@H]41)[C@]1(C(=O)Nc4ccccc41)[C@@H]32 (stereo not given in full) the inhibition was -19.7% (inactive).
With COc1cc(Cn2c(N)c(C(=O)NCc3ccco3)c3nc4ccccc4nc32)cc(OC)c1OC the inhibition was 34% (inactive).
In the case of COc1ccc(Br)cc1CNCCc1cccc(Cl)c1, the inhibition was 17.7% (inactive).
With CC/C(=N\NC(=O)c1ccccc1O)c1c(O)n(Cc2ccccc2)c(=O)[nH]c1=O the inhibition was -28% (inactive).
